Data: PubChem BioAssay AID1347069 (National Center for Advancing Translational Sciences (NCATS), 2019)
Screen size: about 44,000 compounds; fewer than 10 were called active. Calls follow the shape of the dose curve; as a rule, active = well fitted inhibition curve with a large enough effect; inconclusive = small, poorly fitted or top-dose-only effect; inactive = flat fitted curve, though single readings scatter. The list is a sample of the results.

Target: Tumor susceptibility gene 101 protein (Homo sapiens) (UniProt Q99816)
Sequence (Q99816 whole entry, looked up): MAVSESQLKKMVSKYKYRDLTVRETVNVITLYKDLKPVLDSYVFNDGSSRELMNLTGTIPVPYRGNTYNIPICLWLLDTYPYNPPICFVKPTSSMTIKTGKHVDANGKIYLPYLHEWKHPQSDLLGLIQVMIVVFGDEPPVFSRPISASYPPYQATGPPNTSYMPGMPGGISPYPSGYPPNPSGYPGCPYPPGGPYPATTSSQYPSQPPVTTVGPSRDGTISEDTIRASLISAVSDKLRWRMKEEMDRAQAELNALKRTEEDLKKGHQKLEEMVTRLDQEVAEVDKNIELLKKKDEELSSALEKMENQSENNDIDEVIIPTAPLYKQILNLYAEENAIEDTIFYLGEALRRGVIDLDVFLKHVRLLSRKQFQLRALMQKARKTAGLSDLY
Assay: qHTS Validation Assay for Inhibitors of HIV-1 Budding by Blocking the Interaction of PTAP/TSG101: Sytravon Library Screen; as to activity change, negative = inhibition: 0% is about no effect
Details: Fluorescence polarization, FITC-PTAP peptide/Tsg101, 20 min; series mostly up to 115 µM; activity change, negative = inhibition: at the top concentration
Source text: Stages of the HIV-1 replication cycle, specifically virus assembly and release, provide underexploited targets for the development of novel antiviral inhibitors. The late stages of HIV-1 replication are mediated by the Gag precursor protein, Pr55Gag. Expression of Pr55Gag is both necessary and sufficient for the production of virus-like particles from Gag-expressing cells. The Gag protein hijacks key host proteins involved in endocytic machinery of the host cell to promote endosomal processing and viral budding. The budding process requires a direct interaction between a […] (PTAP) motif in the p6 domain of Gag and the cellular endosomal sorting protein known as Tsg101. In this way, the Gag PTAP motif promotes the host cells to recruit viral particles to the plasma membrane where the new viral particles are released, effectively turning the host cells into viral factories. A fluorescence polarization assay has been developed to quantitatively measure the PTAP-Tsg101 interaction which can be used to screen for inhibitors of this interaction. This assay was run against the NCGC Sytravon Library collection. NIH Molecular Libraries Probe Production Network [MLPCN] NIH Chemical Genomics Center [NCGC] Grant: R03 MH087464-01A1 PI Name: Dr. Eric Freed, NCI
Two uL of the Tsg101 binding domain in buffer (10 mM HEPES pH 7.5; 0.15 M NaCl, 0.01% Tween 20; 3 mM EDTA;0.1 mM TCEP) was dispensed into Greiner black MB 1536-well plates (final concentration 10 uM). Then, 23 nL of compounds or DMSO were delivered to each well using a pin tool. Finally, 2 uL of a FITC-labeled peptide containing the PTAP motif (1) in the same buffer was dispensed (50 nM final concentration) and the binding was allowed to proceed for 20 min. at r.t. Fluorescent polarization was determined using FITC excitation and polarized emission filters on a Perkin Elmer Envision. Assay cut-off (positive/negative criteria): Actives defined by CRC class, <25 µM; Efficacy <60% inhibition. The total fluorescent intensity from S and P channels will be used to flag fluorescent compounds.
Potency is read from the fitted curve at half-maximal effect.

| Compound | activity change, negative = inhibition | Potency |
| --- | --- | --- |
| Cc1nn(-c2ccc(N3CCCCC3)nn2)c(C)c1CCC(=O)NCc1ccccc1F | 1.09% (inactive) |  |
| Cc1cn(C)c(CC(=O)NCc2ccccc2)c1C(=O)O | -6.7% (inactive) |  |
| CCOC(=O)c1ccc(NC(=O)C2CCN(S(=O)(=O)c3ccc4c(c3)CCCC(=O)N4)CC2)cc1 | -0.0606% (inactive) |  |
| O=C(CCS(=O)(=O)c1cc(Br)cc2c1N(C(=O)C1CC1)CC2)Nc1ccc(C(F)(F)F)cc1 | 0.0494% (inactive) |  |
| CCCCNC(=O)c1cc(-c2ccc(Cl)c(Cl)c2)on1 | 0.656% (inactive) |  |
| O=C(c1ccco1)n1nc(-c2ccc(Cl)cc2)nc1NCc1ccccc1 | -4.62% (inactive) |  |
| O=C(COc1ccccc1F)Nc1ccc(C(=O)OCc2cc(=O)n3nc(C4CC4)sc3n2)cc1 | -2.26% (inactive) |  |
| Cn1c(=O)c2c(-c3ccccc3Br)n(Cc3ccccc3)cc2n(C)c1=O | -2.21% (inactive) |  |
| CCOc1ccc(C2C(=O)N(C3CCCCC3)CC(=O)N2CCC2=CCCCC2)cc1OC (configuration not stated) | -8.4% (inactive) |  |
| COc1ccc(OCc2ccc(-c3nc(C#N)c(N4CCN(c5ccccc5)CC4)o3)o2)cc1 | -0.55% (inactive) |  |
| O=C(Nc1ccc2nc(SCC(=O)N3CCCc4ccccc43)sc2c1)c1ccc(F)cc1 | 7.03% (inactive) |  |
| COC(=O)CN1C(=O)CSc2ccc(S(=O)(=O)Nc3cc(C)ccc3C)cc21 | 0.45% (inactive) |  |
| CCc1cccc(C)c1NS(=O)(=O)c1ccc(-c2cc(C)no2)s1 | 0.67% (inactive) |  |
| CCCN1C(=O)C(O)(CC(=O)c2ccc(CC)cc2)c2cc(Br)ccc21 (configuration not stated) | -0.282% (inactive) |  |
| CCOc1cccc(C(=O)Nc2nnc(S(=O)(=O)N(C)c3ccc(C)cc3)s2)c1 | 4.37% (inactive) |  |
| CC(=O)N1c2ccc(S(=O)(=O)N3CCCCCC3)cc2CC1C(=O)NCc1ccccc1C (configuration not stated) | 1.47% (inactive) |  |
| CN1CCN(c2oc(-c3ccc(COc4ccc(Cl)cc4)o3)nc2C#N)CC1 | -1.61% (inactive) |  |
| COc1cccc(C(=O)Nc2ccc(-c3cc(C(F)(F)F)nn3-c3ccccc3)cc2)c1 | -5.37% (inactive) |  |
| CCc1cc2c(cc3c(=O)n(CC(=O)N4CCN(c5cc(Cl)ccc5C)CC4)ncn32)s1 | -5.09% (inactive) |  |
| COc1ccc(CNC(=O)c2cc3c(=O)[nH]c4ccccc4c3s2)cc1 | -0.283% (inactive) |  |
| COc1ccc(NC(=O)CN2CCCN(Cc3ccccc3)S2(=O)=O)cc1 | 4.58% (inactive) |  |
| CCc1ccc(CNC(=O)c2ccc(CS(=O)c3ccc(Br)cc3)o2)cc1 (configuration not stated) | -1.78% (inactive) |  |
| COc1ccc(-c2nc3sc(CCNS(=O)(=O)c4ccc(F)c(C)c4)c(C)n3n2)cc1 | -2.15% (inactive) |  |
| CCOc1ccc(NC(=O)Cn2c(=O)n(CCCC(=O)NCc3ccc4c(c3)OCO4)c(=O)c3ccccc32)cc1 | -2.28% (inactive) |  |

| Compound | activity change, negative = inhibition | Potency |
| --- | --- | --- |
| CCC(=O)Nc1ccccc1-c1nc2ccccc2n(CC(=O)Nc2ccc(C)c(C)c2)c1=O | -2.55% (inactive) |  |
| CCSc1ncc(Cl)c(C(=O)Nc2c(C(=O)c3ccccc3)oc3ccccc23)n1 | 0.154% (inactive) |  |
| Cc1nnc(N2CCC(C(=O)Nc3ccc(F)cc3)CC2)c2nn(-c3ccc(Cl)cc3)c(C)c12 | -0.22% (inactive) |  |
| COc1ccc(CNC(=O)CS(=O)Cc2nc(-c3cccc(C)c3)oc2C)cc1 (configuration not stated) | 0.25% (inactive) |  |
| CC(=O)c1ccc(NC(=O)CSc2c(C(C)C)cnc3c2c(=O)n(C)c(=O)n3C)cc1 | -0.533% (inactive) |  |
| COc1ccccc1Nc1nc(N)nc(N)c1S(=O)(=O)c1ccccc1 | 2.79% (inactive) |  |
| COc1cccc(N2CCN(C(=O)CCCCCn3c(=O)[nH]c4ccccc4c3=O)CC2)c1 | -2.04% (inactive) |  |
| N#Cc1nc(/C=C/c2ccc(F)cc2)oc1NC1CCCCC1 | 0.943% (inactive) |  |
| Cc1cccc(-c2nc(SCC(=O)Nc3cc(C)on3)c3c(=O)n(C)c(=O)n(C)c3n2)c1 | -8.93% (inactive) |  |
| CCOCCCNC(=O)c1c(NC(=O)Cc2coc3c(C)c(C)ccc23)sc2c1CCC2 | -5.83% (inactive) |  |
| COc1cccc(C(=O)c2sc3nc(-c4ccccc4)cc(C(F)(F)F)c3c2N)c1 |  | 28.2 µM (active) |
| COc1ccc(-n2ccnc(NCCc3ccc(Cl)cc3)c2=O)cc1OC | -3.87% (inactive) |  |
| Cc1ccc(NC2=C(c3ccc(C(F)(F)F)cc3)C(=O)c3ccccc32)cc1F | -2.86% (inactive) |  |
| O=C(NC1CC(=O)N(c2ccc(Cl)cc2)C1)C1CCCC1 (configuration not stated) | 1.05% (inactive) |  |
| O=C(c1cc(-c2ccc(F)cc2)on1)N1CCN(c2ccc(F)cc2)CC1 | -0.644% (inactive) |  |
| COc1ccc(S(=O)(=O)c2c(Nc3cccc(Cl)c3)sc(C(=O)c3ccccc3)c2N)cc1 | 1.26% (inactive) |  |
| COc1cc(CN(C(=O)c2ccccc2Br)c2ccccn2)cc(OC)c1OC | 1.54% (inactive) |  |
| Cc1cc(C)c(NC(=O)CN2C(=O)c3cccnc3Oc3ccc(Cl)cc32)c(C)c1 | 0.363% (inactive) |  |
| COc1cccc(C(=O)NCC(=O)OCc2cc(=O)n3ccsc3n2)c1 | 1.45% (inactive) |  |
| COc1cc(CNCCSc2nnnn2C)ccc1OCc1ccc(Cl)cc1Cl | -9.59% (inactive) |  |
| Cc1cc(C)c2oc(C(=O)Nc3c(C(=O)Nc4ccccc4)oc4ccccc34)cc(=O)c2c1 | -3.4% (inactive) |  |
| CCOc1ccc(NC(=O)c2cc(S(=O)(=O)N3CCCC3)c[nH]2)cc1 | -8.6% (inactive) |  |
| CC1CCCN(Cc2c(O)ccc3c(=O)c(Oc4ccc(C(C)(C)C)cc4)c(C(F)(F)F)oc23)C1 (configuration not stated) | -0.105% (inactive) |  |
